Screening results (PubChem)
Rows were chosen to be rich in hits. Some 3.9% of all compounds tested hit in one or more screens of this group.
SKKanGAS inh: inhibitors of SKKanGAS S. pyogenes growth in kanamycin (SK-promoter or general growth effect). BacTiter-Glo, 6 h. inhibition, % at 7.5 µM. 300,000 compounds, 1.3% hits. AID 1662;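 active = mean replicate score, as percent of positive control median, at least 50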;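 also: strain carries kanamycin resistance gene driven by streptokinase promoter and grows in 40 µg/ml kanamycin; loss of luminescence reflects streptokinase promoter inhibition or plain growth inhibition; 0% = median of DMSO wells and 100% = positive control at its reference dose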
Platelet DG rel: modulates dense granule release in human platelets | human platelet-rich plasma, SFLLRN dense granule ATP release, luminescence | inhibition, %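 (compounds screened at 7.5 µM in platelet-rich plasma)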 | 300,000 compounds, 0.22% hits;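 active = mean replicate score, as percent of positive control, at or above 50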
WT yeast gro inh: growth inhibition of WT yeast, mitochondrial fusion screen. mitochondrial fusion phenotypic screen, WT strain. inhibition, % at 10 µM. 190,000 compounds, 2.1% hits. AID 1362; in the data active = inhibition above about 58%; tested in S. cerevisiae
PHOSPHO1 inh: inhibitors of human PHOSPHO1 phosphatase; Q8TCT1; 290,000 compounds, 1.1% hits; inhibition, % at 13.3 µM; recombinant PHOSPHO1, absorbance phosphatase assay; in the data active = inhibition above about 60%
TPT1 inhibitor: C. albicans TPT1 enzyme inhibition | recombinant caTPT1, FP RNA substrate dephosphorylation | inhibition, % at 5 µM | 300,000 compounds, 0.81% hits;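 active = inhibition above the mean of all tested compounds plus 3 SD, set per screening campaign, cut at about 24% in these data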;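 also: plate controls were DMSO alone for no effect and ferristatin control at 100 nM for full effect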
Rtt109 HAT inh: C. albicans Rtt109 histone acetyltransferase inhibition | 330,000 compounds, 0.16% hits | inhibition, % at 34.9 µM | purified Rtt109/Vps75, ThioGlo CoA-SH fluorescence, 4 h | AID 540336;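 active = inhibition of at least 50% in every replicate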
Target sequence (Q5AAJ8 whole entry, looked up): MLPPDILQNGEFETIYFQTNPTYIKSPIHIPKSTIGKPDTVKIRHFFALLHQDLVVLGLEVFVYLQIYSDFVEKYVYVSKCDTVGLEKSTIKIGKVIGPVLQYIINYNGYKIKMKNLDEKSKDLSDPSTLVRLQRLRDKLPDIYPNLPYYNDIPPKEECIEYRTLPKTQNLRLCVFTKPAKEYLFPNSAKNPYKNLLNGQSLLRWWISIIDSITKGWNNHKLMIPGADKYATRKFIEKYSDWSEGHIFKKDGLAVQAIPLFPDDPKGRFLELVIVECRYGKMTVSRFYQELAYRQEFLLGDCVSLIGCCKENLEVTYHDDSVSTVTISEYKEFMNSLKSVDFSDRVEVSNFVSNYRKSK
* = called active by the depositor; x = no result given.

SMILES	SKKanGAS inh	Platelet DG rel	WT yeast gro inh	PHOSPHO1 inh	TPT1 inhibitor	Rtt109 HAT inh
Cc1ccccc1NC(=S)c1nc2ccccc2[nH]1	19.1	2.3	59.3	-7.5	0.2	34.2
CN(CC(=O)Nc1ccc(F)cc1)C(=O)c1ccc(N2C(=O)CCC2=O)cc1	x	x	x	x	x	0.6
O=S(=O)(c1ccc(F)c(F)c1)N1CCC2(CC1)OCCO2	3.1	-4.5	x	-9.0	-0.2	47.9
COc1ccc(-n2cnnc2SCC(=O)Nc2cc(C(C)(C)C)nn2-c2ccccc2)cc1	1.5	-1.3	x	27.9	-1.9	6.2
COCCN(C(=O)COC(=O)c1ccc(-c2ccccc2)cc1)c1c(N)n(Cc2ccccc2)c(=O)[nH]c1=O	x	x	x	x	x	-2.9
CC(C)N(C(=S)NC1CC2CCC1C2)c1ccccc1 (stereo not drawn)	17.2	-6.6	64.6*	24.1	-2.9	x
O=C(COC(=O)c1ccccc1)Nc1cccc(S(=O)(=O)N2CCCCC2)c1	x	x	x	x	x	-4.4
C[C@H](NS(=O)(=O)c1c(Cl)cccc1Cl)C(=O)NNC(=O)COc1ccccc1F	x	x	x	x	x	5.3
CCCCn1c(N)c(N(CC)C(=O)C2CCC2)c(=O)[nH]c1=O	x	x	x	x	x	1.0
Cc1cc(C)c2nc(N3C(=O)C(O)=C(C(=O)c4ccco4)C3c3cccc(O)c3)sc2c1 (stereo not drawn)	x	x	x	x	x	7.1
COc1cc(CNCCO)cc(Cl)c1OCc1ccc(Cl)cc1Cl	13.1	-3.4	85.4	7.7	-0.2	4.9
CCOC(=O)c1c(-c2ccccc2)c[nH]c1C	x	x	x	x	x	-3.4
Cc1ccc(-c2cc(C(F)F)n3ncc(C(=O)Nc4c(C)nn(Cc5ccccc5Cl)c4C)c3n2)cc1	45.4	5.2	75.5*	16.2	-2.5	-1.7
Cc1ccc(S(=O)(=O)C/N=C(/NC(=S)N(c2ccccc2)c2ccccc2)c2ccccc2)cc1	7.0	4.8	0.7	66.4*	1.6	-5.9
O=C1/C(=C\c2cc(Br)cc(Br)c2O)SC(=S)N1Cc1ccccc1	78.5*	-2.7	x	2.5	21.6	6.7
COc1cccc(CN2CCNC(=O)C2CC(=O)NCCN2CCCCC2=O)c1 (stereo not drawn)	-3.9	2.4	x	-32.9	-5.5	7.6
Cc1ccc(N2CC(C(=O)NC3=NCCS3)CC2=O)cc1 (stereo not drawn)	-5.6	-1.3	-3.5	0.3	0.9	-2.7
O=C(NCC(=O)N(Cc1ccccc1)C(C(=O)NC1CCCC1)c1cccnc1)c1ccco1 (stereo not drawn)	-2.3	-2.3	-1.4	199.4*	-2.3	-8.3
COc1ccc(-n2sc3ccc(F)cc3c2=O)cc1	x	x	x	x	x	159.2*
COc1ccc(OCC(=O)N/N=C(\C)c2ccc(OC)cc2)cc1	-7.0	-5.9	0.6	-2.1	-1.4	3.0
Cc1cc(=O)n2nc(N3CCCC(C(=O)NCc4ccccc4)C3)sc2n1 (stereo not drawn)	-2.1	69.2*	x	22.8	0.8	-13.6
CCC(=C(c1ccc(OC)cc1)c1ccc(OC)cc1)c1cn(CC(O)CN2CCN(C)CC2)c2ccccc12 (stereo not drawn)	x	x	80.3*	0.3	-1.6	17.3
Cc1cc(C)cc(NC(=O)C(c2ccccc2)N2CCN(CC(=O)NC3CC3)CC2)c1 (stereo not drawn)	x	x	x	x	x	1.8
COc1ccc2c(c1)sc1nc(-c3ccccc3)cn12	19.4	54.3*	-1.3	-11.1	-8.1	0.8
O=[N+]([O-])c1cccc(/C=N/Nc2nc(N3CCCCC3)nc(N3CCCCC3)n2)c1	51.6*	-1.7	44.8	-12.2	-0.1	3.8
SMILES	SKKanGAS inh	Platelet DG rel	WT yeast gro inh	PHOSPHO1 inh	TPT1 inhibitor	Rtt109 HAT inh
O=C(c1ccc(Cn2c(=S)[nH]c3ccc(Br)cc3c2=O)cc1)N1CCN(C2CCCCC2)CC1	38.5	16.2	73.3*	11.1	-0.7	0.7
CCOc1ccc2nc(SCC(=O)NCc3ccccc3OC)[nH]c2c1	-6.2	-2.0	x	22.8	-0.9	-2.3
N#Cc1sc2nc(N3CCCCC3)c3c(c2c1N)CCCC3	31.0	1.3	72.8*	1.1	-4.9	-22.2
COC(C(=O)Nc1ccnn1C1CCN(Cc2ccc(CO)o2)CC1)c1ccccc1 (stereo not drawn)	14.7	7.8	x	21.2	2.8	2.5
C=CCNC(=S)NNC(=O)c1cccn(Cc2cccc(Cl)c2)c1=O	-2.1	-1.3	-1.0	79.0*	-0.2	2.2
COc1ccc(/C=C2\SC(=O)N(CC(=O)Nc3cccc(C)c3)C2=O)cc1O	10.4	-0.4	x	4.2	-4.9	4.9
COc1cc(SC)ccc1C(=O)OCC(=O)N1CC(=O)Nc2ccccc21	x	x	x	x	x	7.6
